# Measured values published in the supplement of paper PMC6763611.
# Test system: Plasmodium falciparum NF54
# Experiment: growth inhibition relative to untreated control; higher = more inhibition
# Settings: 72 h
# How it was run: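 In dark 96-well half-area plates, each well held 100 μL of P. falciparum NF54 ring-stage culture at 1% parasitemia and 1% hematocrit. The cultures received a single test-compound dose of 5 μM or 1 μM and were kept at 37 °C for 72 h, in minimal RPMI either plain or enriched with folate (2.2 μM), pABA (7.3 μM), pHBA (7.3 μM), tyrosine (111 μM), phenylalanine (90 μM) and tryptophan. SYBR Green staining gave growth inhibition, expressed against untreated wells, with uninfected erythrocytes serving as the background.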
# [1] = 1 µM, MM + chorismate end-products (CM screening medium)
# [2] = 5 µM, MM + chorismate end-products (CM screening medium)
Structure (SMILES),growth inhibition [1],"growth inhibition (1 µM, minimal medium (MM))",growth inhibition [2],"growth inhibition (5 µM, minimal medium (MM))"
CO[C@@H]1CN(c2ccc(C#CC3(O)CN4CCC3CC4)c(Cc3ccccc3)n2)C[C@H]1O (stereo partly specified),33.3%,< 0%,42.8%,9.06%
O=C1O[C@@H](COc2ccon2)CN1c1cc(F)c(C2=CCN(Cc3ccccc3)CC2)c(F)c1,13.6%,< 0%,54.4%,28.6%
CO/N=C(\C(=O)OC)c1ccccc1CO/N=C(\C)c1cccc(C(F)(F)F)c1,98%,96.6%,91.5%,91.8%
CC1COC(Cn2cncn2)(c2ccc(Oc3ccc(Cl)cc3)cc2Cl)O1 (stereo unspecified),22%,38.1%,67.8%,33.6%
Cc1cc(C2=NOC(c3cc(Cl)c(F)c(Cl)c3)(C(F)(F)F)C2)ccc1C(=O)NCc1ccc2c(c1)C(C)(C)OB2O (stereo unspecified),19.4%,< 0%,40.8%,10.9%
CC(C)(C)C(O)C(Oc1ccc(-c2ccccc2)cc1)n1cncn1 (stereo unspecified),46.2%,5.38%,< 0%,< 0%
Cc1cccc(C(=O)Nc2ccnc(N(C)C3CCN(CC(C)C)CC3)c2)c1,> 100%,61.7%,94.8%,92.4%
Nc1c2c(nc3sc4c(c13)CCCC4)CCCC2,2.72%,13.8%,52.3%,13.1%
O=C1O[C@@H](CO)CN1c1cc(F)c(C2=CCN(Cc3ccccc3)CC2)c(F)c1,19.3%,23.4%,45%,49.9%
Cc1nn(Cc2ccccc2)c(Cl)c1C(=O)NC1CCCCCC1,16.8%,< 0%,< 0%,< 0%
Cc1nn(C)c(C)c1NS(=O)(=O)c1c(Cl)cc(-c2ccnc(N3CCNCC3)c2)cc1Cl,55.7%,79.5%,84.1%,89.6%
CC1(C)OB(O)c2ccc(C3=NOC(c4cc(Cl)c(F)c(Cl)c4)(C(F)(F)F)C3)cc21 (stereo unspecified),53.3%,48.1%,53.9%,11.9%
CO/C=C(/C(=O)OC)c1ccccc1Oc1cc(Oc2ccccc2C#N)ncn1,96%,94.7%,90.4%,92.2%
CCc1nn(C)c(C(=O)NCc2ccc(Oc3ccc(C)cc3)cc2)c1Cl,< 0%,3.68%,< 0%,< 0%
